The source made the active and inactive calls. Unless noted, how the calls were made is not given here.

Test [1] relates to Wnt5a (protein binding on small-molecule microarray). Kind of test: Wnt5a binders on small-molecule microarray, primary screen, biophysical, 635/667 nm fluorescence (AID 1142).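 Further: fluorescence read at 667 nm with signal to noise per printed feature.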 To be noted: 635 nm fluorescence, higher = more signal.
A short description of test [2]: cell viability in Huh7 cells, primary screen, cytotoxicity control for HCV replication inhibitor project, CellTiter-Glo luminescence, basal, 48 h (AID 1143).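 Further: Huh7 hepatoma cells carrying a hepatitis C replication reporter with no stimulus; test concentration not given here.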 To be noted: Huh7 HCV replicon, higher = more signal, called active from +8 up or from −8 down. (Cellular ATP, detected with luciferase, serves as a proxy for viable cell number.)
Test [3] can be described thus: P. aeruginosa biofilm formation inhibitors, primary screen, PAO1 strain, BacTiter-Glo luminescence, LB-PBS (AID 1144). The conditions noted are these: 12 h, higher = more signal.
The nature of test [4]: CREB reporter modulators without forskolin, primary screen, cell-based, PC12, CRE-LacZ reporter, unstimulated (AID 1145). To be noted: no forskolin, luminescence, 4.5 h, higher = more signal, called active from +8 up or from −8 down.
Test [5] can be described thus: CREB reporter modulators under forskolin, primary screen, cell-based, PC12, CRE-LacZ reporter, forskolin-stimulated (AID 1146).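 Further: PC12 cells with 6xCRE LacZ reporter stimulated by forskolin 10 µM; beta-galactosidase reporter signal reflecting CREB driven transcription.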 The conditions noted are these: luminescence, 4.5 h, higher = more signal, called active from +8 up or from −8 down.
Test [6] addresses Streptavidin (Streptomyces avidinii) (UniProt P22629). Kind of test: streptavidin binders on small-molecule microarray, primary screen, artefact control for SMM compound annotation, biophysical, 635/667 nm fluorescence (AID 1147).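 Further: signal reflects streptavidin binding to arrayed compounds as a control protein.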 The conditions noted are these: streptavidin binding, higher = more signal.
Test [7] is described as follows: small-molecule binders of probe aInhba, primary screen, biochemical, small-molecule microarray, 635/667 nm fluorescence (AID 1148).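 Further: score merges 667nm spot fluorescence with signal-to-noise for antibody binding to printed compounds.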 The conditions noted are these: higher = more signal.
Test [8] deals with Torsin-1A (Homo sapiens) (UniProt O14656). Kind of test: torsin A binders from cell lysate, primary screen, small-molecule microarray, wild-type, 635/667 nm (AID 1149). To be noted: COS7 hTOR1A-WT lysate, 635 nm fluorescence, higher = more signal.
Test [9] has the same target. Kind of test: small-molecule binders of mutant TOR1A in lysate, primary screen, cell lysate, small-molecule microarray, COS7 lysate, 635/667 nm fluorescence (AID 1150).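 Further: score pools 667 nm emission and signal to noise measuring lysate protein binding.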 To be noted: COS7 hTOR1A mutant lysate, 635 nm fluorescence, higher = more signal.
Test [10] relates to Sonic hedgehog protein (Shh). Kind of test: small-molecule binders of Shh protein, primary screen, biochemical, small-molecule microarray, 635/667 nm fluorescence (AID 1151).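 Further: Shh protein binding to compounds spotted on small-molecule microarray slides; score combines spot fluorescence intensity with signal-to-noise across triplicate slides.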 To be noted: small-molecule microarray binding, 635 nm fluorescence; higher = more signal.
A short description of test [11]: E. coli DRC41 culture turbidity changes, primary screen, E. coli filamentation inducer project, strain DRC41, OD650, 48 h (AID 1152).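 Further: E. coli MC1000 strain DRC41 lacking acrAB efflux pump and sulA.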 The conditions noted are these: E. coli DRC41 (acrAB sulA), higher = more signal, called active from +8 up or from −8 down.
The nature of test [12]: small-molecule binders of probe aLefty1, primary screen, biochemical, small-molecule microarray, 635/667 nm fluorescence (AID 1153).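 Further: score merges spot fluorescence with signal-to-noise ratio from the scanned slide images.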 To be noted: higher = more signal.
The nature of test [13]: PSAC antagonists in infected red cells, primary screen, cell-based, P. falciparum Indochina, OD700, 1 h (AID 1154). The conditions noted are these: P. falciparum Indochina infected RBC osmotic lysis, higher = more signal, called active from +8 up or from −8 down.
A short description of test [14]: PSAC antagonists in infected red cells, primary screen, cell-based, P. falciparum Indochina, OD700, 2 h (AID 1155).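 Further: lysis reports solute entry through the parasite surface anion channel PSAC; channel blockers reduce lysis of infected cells.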 To be noted: P. falciparum Indochina infected erythrocytes, osmotic lysis OD700; higher = more signal, called active from +8 up or from −8 down.
A short description of test [15]: osmotic lysis modulators in infected erythrocytes, primary screen, PSAC antagonist project, cell-based, P. falciparum Indochina, OD700, 3 h (AID 1156). The conditions noted are these: higher = more signal, called active from +8 up or from −8 down.
Test [16] can be described thus: PSAC antagonists in infected red cells, primary screen, cell-based, P. falciparum Indochina, OD700, 18 h (AID 1157). To be noted: P. falciparum Indochina infected erythrocytes, osmotic lysis OD700, 18 h; higher = more signal, called active from +8 up or from −8 down.
Test [17] is described as follows: modulators of S6 phosphorylation in cells, primary screen, cell-based, A549, cytoblot, luminescence, serum-stimulated (AID 1158).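 Further: serum-stimulated A549 lung adenocarcinoma cells; signal is phosphorylated S6 detected by cytoblot immunostaining with HRP secondary.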 To be noted: A549 phospho-S6 cytoblot, 5 h, higher = more signal.
Test [18] concerns the target NADPH oxidase 2 (Homo sapiens) (UniProt P04839). In words: NOX2-dependent H2O2 signal modulators, primary screen, NOX inhibitor project, cell-based, HEK293-NOX2, PMA-stimulated, Amplex Red fluorescence (AID 1159). Further: test concentration not given here. To be noted: 45 min, higher = more signal, called active from +8 up or from −8 down.
For test [19], the target named is NADPH oxidase 4 (Homo sapiens) (UniProt Q9NPH5). Kind of test: NOX4-dependent H2O2 signal modulators, primary screen, NOX inhibitor project, cell-based, HEK293-NOX4, tetracycline-induced, Amplex Red fluorescence (AID 1160). The conditions noted are these: 45 min, higher = more signal, called active from +8 up or from −8 down.
The target of test [20] is NADPH oxidase 5 (Homo sapiens) (UniProt Q96PH1). Kind of test: NOX5-dependent H2O2 signal modulators, primary screen, NOX inhibitor project, cell-based, HEK293-NOX5, Amplex Red fluorescence (AID 1161). The conditions noted are these: HEK293-NOX5, ionomycin, 45 min, higher = more signal.
Chain of NADPH oxidase 5 (Homo sapiens) (Q96PH1 whole entry, looked up): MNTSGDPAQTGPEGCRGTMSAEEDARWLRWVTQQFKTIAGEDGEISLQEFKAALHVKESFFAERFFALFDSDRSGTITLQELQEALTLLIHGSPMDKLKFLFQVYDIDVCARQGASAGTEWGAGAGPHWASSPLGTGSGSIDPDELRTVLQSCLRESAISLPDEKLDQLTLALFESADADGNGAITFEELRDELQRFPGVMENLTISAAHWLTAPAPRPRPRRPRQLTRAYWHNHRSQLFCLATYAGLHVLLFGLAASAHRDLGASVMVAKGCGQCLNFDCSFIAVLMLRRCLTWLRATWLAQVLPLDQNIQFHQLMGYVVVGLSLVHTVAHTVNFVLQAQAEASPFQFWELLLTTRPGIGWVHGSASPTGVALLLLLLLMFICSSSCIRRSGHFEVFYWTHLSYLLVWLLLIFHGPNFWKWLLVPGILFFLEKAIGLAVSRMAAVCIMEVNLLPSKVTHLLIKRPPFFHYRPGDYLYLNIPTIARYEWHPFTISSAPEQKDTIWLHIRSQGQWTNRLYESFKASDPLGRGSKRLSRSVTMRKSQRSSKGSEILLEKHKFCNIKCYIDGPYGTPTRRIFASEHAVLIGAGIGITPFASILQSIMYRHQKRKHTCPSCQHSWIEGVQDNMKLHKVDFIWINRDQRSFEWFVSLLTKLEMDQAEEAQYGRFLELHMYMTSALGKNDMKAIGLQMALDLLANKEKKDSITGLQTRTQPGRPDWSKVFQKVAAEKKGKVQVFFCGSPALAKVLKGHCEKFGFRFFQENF

Chain of Streptavidin (Streptomyces avidinii) (P22629 whole entry, looked up): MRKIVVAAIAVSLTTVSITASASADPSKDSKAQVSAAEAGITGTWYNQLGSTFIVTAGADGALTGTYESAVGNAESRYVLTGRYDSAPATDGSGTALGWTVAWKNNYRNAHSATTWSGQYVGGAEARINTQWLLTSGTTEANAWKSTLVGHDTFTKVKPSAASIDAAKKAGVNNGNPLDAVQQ
Chain of NADPH oxidase 2 (Homo sapiens) (P04839 whole entry, looked up): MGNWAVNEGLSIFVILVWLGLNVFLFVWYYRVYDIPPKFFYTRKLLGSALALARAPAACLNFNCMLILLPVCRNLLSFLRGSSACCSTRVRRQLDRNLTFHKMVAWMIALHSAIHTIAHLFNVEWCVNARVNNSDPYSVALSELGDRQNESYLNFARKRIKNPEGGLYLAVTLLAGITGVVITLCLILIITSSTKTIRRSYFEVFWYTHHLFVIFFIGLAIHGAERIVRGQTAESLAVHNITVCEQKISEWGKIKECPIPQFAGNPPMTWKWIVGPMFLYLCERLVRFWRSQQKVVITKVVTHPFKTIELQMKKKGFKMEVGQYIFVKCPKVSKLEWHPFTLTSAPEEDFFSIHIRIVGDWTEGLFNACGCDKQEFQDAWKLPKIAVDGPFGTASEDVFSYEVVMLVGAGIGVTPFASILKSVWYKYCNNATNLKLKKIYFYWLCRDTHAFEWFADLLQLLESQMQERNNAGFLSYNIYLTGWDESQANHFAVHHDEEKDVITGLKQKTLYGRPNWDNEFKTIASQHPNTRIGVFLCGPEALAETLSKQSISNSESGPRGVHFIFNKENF
Chain of Torsin-1A (Homo sapiens) (O14656 whole entry, looked up): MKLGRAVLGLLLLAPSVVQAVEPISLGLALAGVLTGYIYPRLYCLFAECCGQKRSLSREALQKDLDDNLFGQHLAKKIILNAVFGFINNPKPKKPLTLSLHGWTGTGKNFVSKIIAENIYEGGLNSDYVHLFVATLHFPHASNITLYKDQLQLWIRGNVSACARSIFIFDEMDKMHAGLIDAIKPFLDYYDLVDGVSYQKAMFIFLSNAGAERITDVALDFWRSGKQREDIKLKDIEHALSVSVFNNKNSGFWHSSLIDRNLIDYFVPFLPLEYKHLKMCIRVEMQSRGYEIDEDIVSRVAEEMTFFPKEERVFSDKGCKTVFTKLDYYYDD
Chain of NADPH oxidase 4 (Homo sapiens) (Q9NPH5 whole entry, looked up): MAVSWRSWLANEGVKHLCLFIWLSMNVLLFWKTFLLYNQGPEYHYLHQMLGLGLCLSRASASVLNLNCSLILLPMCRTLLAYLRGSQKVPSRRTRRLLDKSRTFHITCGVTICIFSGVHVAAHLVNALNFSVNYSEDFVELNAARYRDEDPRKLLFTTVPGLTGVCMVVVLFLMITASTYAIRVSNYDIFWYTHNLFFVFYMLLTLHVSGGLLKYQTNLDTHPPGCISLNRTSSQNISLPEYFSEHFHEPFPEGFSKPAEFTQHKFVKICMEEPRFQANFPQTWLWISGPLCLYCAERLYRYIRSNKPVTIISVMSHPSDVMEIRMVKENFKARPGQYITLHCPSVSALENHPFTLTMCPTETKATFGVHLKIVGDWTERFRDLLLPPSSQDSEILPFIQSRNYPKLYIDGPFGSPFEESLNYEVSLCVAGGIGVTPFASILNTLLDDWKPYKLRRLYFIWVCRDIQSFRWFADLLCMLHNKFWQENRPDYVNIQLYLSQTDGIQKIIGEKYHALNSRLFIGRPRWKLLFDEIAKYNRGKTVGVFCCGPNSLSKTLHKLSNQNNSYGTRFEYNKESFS

For the molecule `COC(=O)[C@@]1(Cc2ccccc2)N=C(c2ccc(OCCCO)cc2)O[C@H]1c1ccccc1CN=[N+]=[N-]`, the composite z-score was 0.289 in [1]; -0.12 in test [6]; 0.0227 in test [7]; 0.009 with Torsin-1A (Homo sapiens) [8]; 0.668 with Torsin-1A (Homo sapiens) [9]; 1.88 in test [10]. Further, the composite z-score in test [12] amounted to 0.313. Besides, the z-score is -5.03 (inactive) in test [2]; -0.621 (inactive) in test [3]; -0.435 (inactive) in test [4]; -1.97 (inactive) in test [5]; 1.11 (inactive) in test [11]; 23 (active) in test [13]. Also, the z-score was 7.26 (inactive) in [14]; -0.202 (inactive) in test [15]; 2.21 (inactive) in test [16]; 0.239 in test [17]; -6.02 (inactive) in test [18]; -0.914 (inactive) in [19]. Also, the z-score in [20] is -3.31.
`C=C(COC)/C(=C/C[C@H](OC(C)=O)c1ccccc1OCCO)c1cc(C(=O)OC)ccc1OC`: the composite z-score in test [1] is 0.0266; in test [6], -0.432; in test [7] it was -0.0589; with Torsin-1A (Homo sapiens) [8] it was -0.035; with Torsin-1A (Homo sapiens) [9] it was 0.727; in test [10], 1.2. Moreover, in test [12], the composite z-score is -0.145. Further, the z-score is -3.38 (inactive) in test [2]; 0.0472 (inactive) in test [3]; 14.7 (active) in [4]; 0.659 (inactive) in [5]; 0.311 (inactive) in test [11]; 8.11 (active) in test [13]. For the same molecule, the z-score in test [14] is 1.02 (inactive); in test [15], 0.454 (inactive); in test [16] it was -0.897 (inactive); in test [17], 1.52; in [18], -0.688 (inactive); in [19] it was 0.0021 (inactive). Also, in [20], the z-score is -1.97.
On to `O=C1O[C@H](Cc2ccccc2)[C@@H]2[C@H]3C=CCCC=C3CN2[C@H]1Cc1ccc(O)cc1`, for which the composite z-score is -0.311 in test [1]; -0.0955 in test [6]; 0.214 in test [7]; -0.2 with Torsin-1A (Homo sapiens) [8]; -0.632 with Torsin-1A (Homo sapiens) [9]; -0.282 in test [10]. In addition, in test [12], the composite z-score worked out at 0.0811. The z-score in [2] is -0.0514 (inactive); in [3], -0.818 (inactive); in test [4], -0.0546 (inactive); in [5], 1.11 (inactive); in test [11], 0.676 (inactive); in test [13], 3.72 (inactive). Further, the z-score is 0.0962 (inactive) in [14]; 0.0059 (inactive) in test [15]; 0.157 (inactive) in test [16]; -0.253 in test [17]; -2.69 (inactive) in [18]; -1.58 (inactive) in [19]. Also, in test [20], the z-score is -1.3.
Regarding `COC(=O)[C@H](Cc1ccc(O)cc1)N[C@@H](/C=C/C1CC1)[C@H](O)Cc1ccccc1`, the composite z-score was -0.377 in test [1]; -0.295 in [6]; -0.153 in [7]; -0.474 in the test with Torsin-1A (Homo sapiens) [8]; 0.0615 with Torsin-1A (Homo sapiens) [9]; -0.142 in test [10]. Also, the composite z-score in test [12] is -0.275. Besides, the z-score was -0.794 (inactive) in test [2]; 0.814 (inactive) in test [3]; 7.92 (inactive) in test [4]; 1.6 (inactive) in test [5]; -0.571 (inactive) in test [11]; 0.963 (inactive) in test [13]. Also, the z-score in test [14] is 0.496 (inactive); in test [15] it was 0.098 (inactive); in [16] it was -0.0396 (inactive); in [17] it was -0.557; in test [18], 0.0285 (inactive); in test [19], 0.516 (inactive). Further, the z-score in [20] was -0.929.
With `CC1CC/C=C\[C@H]2OC34C=CCN(c5ccc6ccccc6c5)C(=O)[C@H]3N(C(C)CO)C(=O)[C@@H]4C2C(=O)O1` (stereo not given in full), the composite z-score was -0.786 in test [1]; -0.926 in test [6]; -0.0933 in test [7]; -0.538 in the test with Torsin-1A (Homo sapiens) [8]; -1.15 with Torsin-1A (Homo sapiens) [9]; -0.254 in test [10]. Moreover, the composite z-score in test [12] was -0.0933. Further, the z-score is -0.0174 (inactive) in test [2]; 0.282 (inactive) in test [3]; -0.0899 (inactive) in [4]; -0.0752 (inactive) in [5]; -0.114 (inactive) in test [11]; 0.856 (inactive) in test [13]. Further, the z-score in test [14] was 0.222 (inactive); in test [15], 0.927 (inactive); in test [16], 0.233 (inactive); in test [17] it was -0.347; in test [18], 0.995 (inactive); in [19], -0.181 (inactive). This molecule also gave a z-score in test [20] of 1.58.
For the molecule `NC(=O)N1C(=O)C2C(C1=O)C1C=C(CCCO)C2C(c2ccc(CN3CCCC3)cc2)N1Cc1sc2ccccc2c1Cl` (stereo not given), the composite z-score in [1] was -0.24; in test [6] it was 0.558; in test [7], -0.268; with Torsin-1A (Homo sapiens) [8], -0.174; with Torsin-1A (Homo sapiens) [9], 0.823; in test [10], 0.287. The composite z-score in [12] is -0.251. Besides, the z-score in test [2] is -3.46 (inactive); in test [3], 0.386 (inactive); in test [4], -0.0602 (inactive); in [5] it was -1.08 (inactive); in test [11] it was -0.711 (inactive); in [13], 3.48 (inactive). The z-score in test [14] was 0.894 (inactive); in test [15] it was 0.363 (inactive); in test [16] it was 0.504 (inactive); in test [17] it was 0.457; in test [18], -0.101 (inactive); in [19], 0.353 (inactive). In addition, the z-score in [20] was found to be 0.198.
As for `CN(C)CCCCNC(=O)[C@H]1C[C@H]2C(=O)N3CCC[C@H]3C(=O)N2[C@H]1c1cccc(OCCO)c1`, the composite z-score was -0.202 in test [1]; 1.89 in test [6]; -0.0403 in [7]; -0.107 in the test with Torsin-1A (Homo sapiens) [8]; 0.98 with Torsin-1A (Homo sapiens) [9]; 1.17 in [10]. The composite z-score in [12] worked out at 0.517. Besides, the z-score in [2] is 0.196 (inactive); in test [3], -1.17 (inactive); in [4], 0.0043 (inactive); in [5] it was -0.258 (inactive); in test [11], -0.019 (inactive); in test [13], 2.99 (inactive). Also, the z-score in test [14] was 0.502 (inactive); in test [15], 0.348 (inactive); in test [16], 0.178 (inactive); in test [17], -0.0038; in test [18], 0.787 (inactive); in test [19], 1.37 (inactive). In [20], the z-score worked out at 0.803.
As for `COC(=O)C(CC#Cc1ccc2c(c1)[C@]1(C(=O)N2)[C@H](C(=O)NC[C@H](O)c2ccccc2)[C@H]2C(=O)O[C@H](c3ccccc3)[C@H](c3ccccc3)N2[C@@H]1c1ccccc1OCCO)C(=O)OC`, the composite z-score in [1] amounted to 0.649; in test [6], 0.703; in test [7] it was 0.0154; with Torsin-1A (Homo sapiens) [8] it was 0.326; with Torsin-1A (Homo sapiens) [9] it was 0.506; in [10], 1.32. In addition, the composite z-score in test [12] was -0.0559. Also, the z-score was -6.04 (inactive) in test [2]; -1.21 (inactive) in [3]; -0.671 (inactive) in [4]; -0.276 (inactive) in test [5]; 1.52 (inactive) in [11]; 4.2 (inactive) in [13]. Further, the z-score in [14] is 0.574 (inactive); in [15] it was 0.725 (inactive); in test [16] it was -0.124 (inactive); in test [17], 1.46; in [18] it was 0.504 (inactive); in test [19] it was -0.421 (inactive). The z-score in [20] is -2.45.

Source of the values: PubChem BioAssay.
